According to PMC8384837, “Expanding the binding specificity for RNA recognition by a PUF domain”:

Each sequence was assayed against PUM1 PUF domain R5-LWS (Homo sapiens, UniProt Q14671 828-1176, C1007L;R1008W;Q1011S) (assay: yeast three-hybrid, YBZ-1, SC-Leu-His + 0.5 mM 3-AT, 4 days). Conditions: tags: N-Gal4 AD-HA kept; label: inside an RPR1-promoter hybrid RNA with tandem MS2 sites; ssRNA.
Method in brief: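 Each repeat of the Pumilio-1 PUF domain was randomized at its three base-contacting residues, and these libraries were co-expressed from a centromeric plasmid with matching RNA elements in strain YBZ-1. After four days on SC-Leu (input) or SC-Leu-His + 0.5 mM 3-AT (selection), the repeat regions were PCR-amplified and Illumina-sequenced. The interaction score compares variant frequency between input and selection as a log change, computed in log2 with a pseudocount of 1 for absent variants.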

Chain of PUM1 PUF domain R5-LWS (Q14671 828-1176 C1007L/R1008W/Q1011S): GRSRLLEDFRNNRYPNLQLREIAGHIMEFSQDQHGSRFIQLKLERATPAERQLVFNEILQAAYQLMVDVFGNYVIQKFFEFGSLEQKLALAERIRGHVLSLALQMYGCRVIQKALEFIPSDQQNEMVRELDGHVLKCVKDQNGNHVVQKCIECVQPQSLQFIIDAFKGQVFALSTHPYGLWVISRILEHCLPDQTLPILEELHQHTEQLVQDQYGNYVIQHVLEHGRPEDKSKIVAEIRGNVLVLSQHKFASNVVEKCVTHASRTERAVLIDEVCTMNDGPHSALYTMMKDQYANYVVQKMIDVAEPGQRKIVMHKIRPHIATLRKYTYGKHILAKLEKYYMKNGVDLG

Sequence | binding signal
GGCUAGAACUAGUGGAUCCCCCGGCGCCCGGCGGCUCGAGCCCGGGUAAGUGUAAAUAGUCUGCAUGCCGCCGGGCGCCAUGCCUGCAGGUCGACUCUAGAAAACAUG | 2.04 log2 enrichment (interaction score)
GGCUAGAACUAGUGGAUCCCCCGGCGCCCGGCGGCUCGAGCCCGGGUAAGUGUGAAUAGUCUGCAUGCCGCCGGGCGCCAUGCCUGCAGGUCGACUCUAGAAAACAUG | 1.62 log2 enrichment (interaction score)
GGCUAGAACUAGUGGAUCCCCCGGCGCCCGGCGGCUCGAGCCCGGGUAAGUGUCAAUAGUCUGCAUGCCGCCGGGCGCCAUGCCUGCAGGUCGACUCUAGAAAACAUG | 2.81 log2 enrichment (interaction score)
GGCUAGAACUAGUGGAUCCCCCGGCGCCCGGCGGCUCGAGCCCGGGUAAGUGUUAAUAGUCUGCAUGCCGCCGGGCGCCAUGCCUGCAGGUCGACUCUAGAAAACAUG | 2.93 log2 enrichment (interaction score)
